# Experimental data as given in ChEMBL document CHEMBL4513216, “Probing the Open Global Health Chemical Diversity Library for Multistage-Active Starting Points for Next-Generation Antimalarials” (ACS Infect Dis, 2020).
# In all, about 69,000 compounds went through this assay and about 8,600 (12%) showed an effect of 50% or more. Many of the other results were omitted from the sample, so strong results are more common in it than they were.
# System: Plasmodium berghei
# Test: Screen against P. berghei liver stage (PbLuc), transformed with Luciferase, at 10uM
# Assay type: functional, HepG2
# Details: tested at 10 uM
row,SMILES,INHIBITION [%]
1,CNC(=O)CN1CCC(NC2CSCCc3ccccc32)CC1 (configuration not stated),-18.9
2,Cn1nccc1CNC(=O)Cn1nc(C(F)(F)F)cc1C1CC1,1.11
3,c1c[nH]c(CN2CCCC(Cc3ccc(NC4CCCC4)nn3)C2)n1 (configuration not stated),-3.02
4,O=C(CCc1ccccc1)NCC1CCN(Cc2ccccc2)CC1,54.2
5,COCCn1cc(NC(=O)NC(C)CCc2ccccc2)ccc1=O (configuration not stated),28.7
6,O=C(CCNC(=O)c1ccccc1)Nc1ccncc1,1.58
7,COc1cc(C)sc1C(=O)N1CC(c2cccnc2)C1,56.8
8,COc1cccc(C2CCCN2C(=O)NCCCn2cccn2)c1 (configuration not stated),45.7
9,Cc1cc(-c2cnc(N3CCNC(=O)C3)nc2-c2ccncc2)on1,50.8
10,CC(=O)N1CCc2cc(Cl)cc(Cl)c2C1,37.7
11,CCOc1ccc(Cl)c(C(=O)N2CCN(c3ccncc3)CC2)n1,10
12,Cc1cccc(C(=O)N2CCC3(CC2)CC(c2cnn(C)c2)CO3)c1 (configuration not stated),69.5
13,Cc1ccc2c(c1)OCCN2C(=O)c1ccc(=O)n(C)c1,8.48
14,OC(COc1ccccc1Br)COC1CCOCC1 (configuration not stated),-42.8
15,COCCNc1nc(C)nc2c1CCN(CC1CCC(N)CC1)CC2 (configuration not stated),26.6
16,Cc1noc(C)c1CNC(=O)N1CCCC(C)CC1 (configuration not stated),-30.6

row,SMILES,INHIBITION [%]
1,Cc1nn(C)c(C)c1C1CCCN1CC(=O)NCc1ccco1 (configuration not stated),7.12
2,CNC(=O)[C@@H]1C[C@@H](N)CN1C(=O)CCSCc1ccc(F)cc1,9.63
3,Cc1nnc([C@@]23CCO[C@@H]2CCN(S(C)(=O)=O)C3)o1,23.3
4,Nc1no[n+]([O-])c1C(=O)NCc1cccnc1,42.8
5,Cc1ccc(CCCC(=O)N2CCC(=O)Nc3cccnc32)s1,47.1
6,Cn1nc(C(=O)N2CCOCC2)cc1C(=O)Nc1cc(Cl)cc(Cl)c1,45.9
7,CN(Cc1cnc(N)nc1)C(=O)c1coc(COc2cccc(F)c2)n1,0.546
8,CN1CC2(CCC(C(=O)N3CCOCC3)CC2)Oc2ccccc2C1=O (configuration not stated),-3.58
9,COc1cccc(CNCc2c(C(C)C)nn(C)c2N(C)C)c1OC,-7.84
10,COCCN1CCc2cc(C(=O)N(C)C)c(NCC3CC3)nc2CC1,-27.9
11,CCc1nc(CN(C)C2CCN(CC(=O)N3CCOCC3)C2)no1 (configuration not stated),22.3
12,CC(C)OC(=O)N1C[C@@H]2CC[C@H]1CN(C(=O)c1ccccc1)C2,-63.6
13,COc1cc(CNCc2c(C)nn(C)c2N(C)C)ccn1,42.6
14,O=C(c1cccnc1)N1CCOC2(COCCN(c3cncnc3)C2)C1 (configuration not stated),-2.41
15,Cn1ccc2ccc(C(=O)N3CC[C@@]4(O)CCCC[C@H]4C3)cc21,18.3
16,O=C(NC1CCC1)C1=NOC2(CCN(Cc3ccco3)C2)C1 (configuration not stated),64.9
